Results filed as inconclusive are left out. Calls of active or inactive are those of the source. The calls were made as follows: active = hit-call score of the fitted dose curve at least 0.9, where 1 is the maximum; inconclusive = response in the unintended direction; inactive = score below 0.9. *1 amine or outer side, *2 acyl side, *3 side chain or, on linkers, in order; H or OH if unused. Where a SMILES comes first, the peptide text is derived from it. Bridges are numbered along the chain shown (N, C = ends). [ ]: non-standard residue; d: D form. The star is where a group is joined. X3 = NC1=N[C@@H]([C@H](N[*:1])C(=O)[*:2])C[C@H](O)N1; ΔAla(Z-3-ureido) = NC(=O)N/C=C(\N)C(=O)O; β3hOrn = NCCC[C@H](N)CC(=O)*; Dap = NC[C@H](N)C(=O)O

For orientation: AC50 means the concentration at which the activity in the assay is half-maximal.

One experiment has as its target Cellular tumor antigen p53 (Homo sapiens) (UniProt P04637). The experiment is described as follows: TOX21_p53_BLA_p5_ratio: Tox21 HCT-116 p53 Agonism Beta-lactamase Assay, Ratio, Phase 5 (AID 2283599). A digest of the protocol: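 Beta-lactamase reporter ratio (blue 460 nm over green 530 nm, 405 nm excitation) after 2 h CCF4-AM loading, in HCT-116 cells exposed 16 h at 37 C to compounds pinned at 217-fold dilution. Increases relative to DMSO baseline scored.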
On to `CN(C)CCC(c1ccccc1)c1ccccn1` (configuration not stated), for which the outcome was inactive.

`C=C(C)C(=O)OCC[N+](C)(C)C`: the AC50 is 72.9 µM (active).

As for `CN1c2cc(O)c(N=NC(N)=O)cc2CC1S(=O)(=O)O` (configuration not stated), the outcome was inactive.

For the compound `C=CCOc1cc(Cl)ccc1C(=O)NCCN(CC)CC`, the outcome was inactive.

On to `O=c1[nH]cnc2nc[nH]c12`, for which the result was inactive.

As to `CCn1c2ccccc2c2cc([N+](=O)[O-])ccc21`, the result was inactive.

As to `OC[C@@H](O)C(O)[C@@H](O)CO` (some centres not stated), the outcome was inactive.

Regarding `NS(=O)(=O)c1cc2c(cc1Cl)NC(CC1CCCC1)NS2(=O)=O` (configuration not stated), the result was inactive.

Consider `CCCCCCN`, for which the result was inactive.

As for `CC(=O)[C@H]1CC[C@H]2[C@@H]3C[C@H](C)C4=CC(=O)CC[C@]4(C)[C@H]3[C@@H](O)C[C@]12C`, the result was inactive.

With `Cc1c(Cn2ccnc2)c2ccccc2n1CCC(=O)O`, the result was inactive.

In the case of `N[C@H](C(=O)O)c1ccc(O)cc1`, the outcome was inactive.

As to `O=c1[nH]c(=O)c2ccccc2o1`, the outcome was inactive.

For `O=[N+]([O-])c1ccc(/C=N\O)o1`, the result was inactive.

For the compound `CC(=O)SC[C@@H](C)C(=O)N1CCC[C@H]1C(=O)N[C@@H](Cc1ccccc1)C(=O)O`, the outcome was inactive.

Take `N.N.O=C([O-])C1(C(=O)[O-])CCC1.[Pt+4]`: the outcome was inactive.

Regarding `CCCCCCCCN`, the result was inactive.

Take `C[C@@H]1C\C=C/C=C/C=C/C=C/[C@H](O[C@@H]2O[C@H](C)[C@@H](O)[C@H](N)[C@@H]2O)C[C@@H]2O[C@](O)(C[C@@H](O)C[C@@H]3O[C@@H]3/C=C\C(=O)O1)C[C@H](O)[C@H]2C(=O)O`: the result was inactive.

With `O=P(O)(O)C(O)(Cn1ccnc1)P(=O)(O)O`, the outcome was inactive.

Turning to `CCNc1nc(NC(C)CC)nc(OC)n1` (configuration not stated), the outcome was inactive.

`CCCCCCCCCC(=O)N(C)C`: the outcome was inactive.

Regarding `CC1(N)CCC(C(C)(C)N)CC1` (configuration not stated), the result was inactive.

Regarding `COc1ccc(N=[N+]([O-])c2ccc(OC)cc2)cc1`, the outcome was inactive.

In the case of `Nc1ccn(C[C@@H](CO)OCP(=O)(O)O)c(=O)n1`, the result was inactive.

As for `CN(C)CCc1c[nH]c2ccc(C[C@H]3COC(=O)N3)cc12`, the result was inactive.

Test system in a further experiment: not listed separately
The experiment in a line: TOX21_p53_BLA_p5_viability: Viability Assessment in the Tox21 HCT-116 p53 Agonism Beta-lactamase Assay, Phase 5 (AID 2283600). In outline: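 After the 460/530 nm beta-lactamase measurement, the wells received an ATP-detection luciferase reagent; signal was read 30 min later at RT. Compound treatment lasted 16 h on cells pre-incubated 5 h post-seeding.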
On to `CC(=O)OCC(=O)[C@@]1(O)CC[C@H]2[C@@H]3CCC4=CC(=O)C=C[C@]4(C)[C@@]3(F)[C@@H](O)C[C@@]21C`, for which the outcome was inactive.

Take `CN(C)CCC(c1ccccc1)c1ccccn1` (configuration not stated): the compound was classed as inactive.

As for `CCNc1cc(O)ccc1C`, the result was inactive.

With `CCCc1ncc(C[n+]2ccccc2C)c(N)n1`, the outcome was inactive.

As for `OC[C@@H](O)C(O)[C@@H](O)CO` (some centres not stated), the result was inactive.

For `CCCCCCN`, the result was inactive.

As for `Cc1c(Cn2ccnc2)c2ccccc2n1CCC(=O)O`, the compound was called inactive.

For the compound `N[C@H](C(=O)O)c1ccc(O)cc1`, the compound was classed as inactive.

As to `CC(=O)SC[C@@H](C)C(=O)N1CCC[C@H]1C(=O)N[C@@H](Cc1ccccc1)C(=O)O`, the compound was called inactive.

`N.N.O=C([O-])C1(C(=O)[O-])CCC1.[Pt+4]`: the outcome was inactive.

Regarding `CCCCCCCCN`, the compound was classed as inactive.

On to `O=P(O)(O)C(O)(Cn1ccnc1)P(=O)(O)O`, for which the outcome was inactive.

`CCNc1nc(NC(C)CC)nc(OC)n1` (configuration not stated): the AC50 was 0.00012 µM (active).

On to `CC1(C)S[C@@H]2[C@H](N=CN3CCCCCC3)C(=O)N2[C@H]1C(=O)O`, for which the result was inactive.

On to `CC(O)c1ccccc1` (configuration not stated), for which the call was inactive.

On to `CCCCCCCCCC(=O)N(C)C`, for which the outcome was inactive.

With `CC1(N)CCC(C(C)(C)N)CC1` (configuration not stated), the outcome was inactive.

Take `NC(=S)NC(N)=S`: the compound was called inactive.

With `Nc1ccn(C[C@@H](CO)OCP(=O)(O)O)c(=O)n1`, the compound was called inactive.

`CN(C)CCc1c[nH]c2ccc(C[C@H]3COC(=O)N3)cc12`: the compound was called inactive.

The target in a further experiment is Cellular tumor antigen p53 (Homo sapiens) (UniProt P04637). The experiment in a line: TOX21_p53_BLA_p4_ratio: Tox21 HCT-116 p53 Agonism Beta-lactamase Assay, Ratio, Phase 4 (AID 2283601). In outline: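 Signal is the blue/green (460nm/530nm) ratio of cleaved versus uncleaved CCF4-AM substrate, read after 2 h substrate loading. Cells were HCT116 carrying the p53-responsive beta-lactamase reporter, dosed 16 h at 37C, 5% CO2; CellTiter-Glo measured in parallel.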
Sequence of Cellular tumor antigen p53 (Homo sapiens) (P04637 whole entry, looked up): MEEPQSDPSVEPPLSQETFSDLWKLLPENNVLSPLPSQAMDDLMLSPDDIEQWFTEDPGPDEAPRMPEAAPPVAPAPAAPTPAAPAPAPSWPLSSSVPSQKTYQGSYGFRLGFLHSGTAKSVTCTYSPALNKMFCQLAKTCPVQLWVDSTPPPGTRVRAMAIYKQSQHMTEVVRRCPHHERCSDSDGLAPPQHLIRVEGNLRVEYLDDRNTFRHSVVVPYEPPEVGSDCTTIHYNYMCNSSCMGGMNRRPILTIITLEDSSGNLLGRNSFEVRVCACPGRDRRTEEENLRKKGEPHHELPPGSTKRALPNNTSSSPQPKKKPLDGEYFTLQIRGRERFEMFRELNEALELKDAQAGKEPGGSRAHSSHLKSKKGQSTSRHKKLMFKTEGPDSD
On to `CC(=O)OCC(=O)[C@@]1(O)CC[C@H]2[C@@H]3CCC4=CC(=O)C=C[C@]4(C)[C@@]3(F)[C@@H](O)C[C@@]21C`, for which the result was inactive.

With `CN(C)CCC(c1ccccc1)c1ccccn1` (configuration not stated), the result was inactive.

`C=C(C)C(=O)OCC[N+](C)(C)C`: the outcome was inactive.

`CCNc1cc(O)ccc1C`: the result was inactive.

In the case of `C=CCOc1cc(Cl)ccc1C(=O)NCCN(CC)CC`, the result was inactive.

With `CCC(C)(C)C`, the outcome was inactive.

Turning to `O=c1[nH]cnc2nc[nH]c12`, the outcome was inactive.

In the case of `CCCc1ncc(C[n+]2ccccc2C)c(N)n1`, the outcome was inactive.

For `Cc1cc(C(=O)NCCc2ccc(S(=O)(=O)NC(=O)NN3CCCCCC3)cc2)no1`, the outcome was inactive.

Consider `CCn1c2ccccc2c2cc([N+](=O)[O-])ccc21`, for which the outcome was inactive.

Consider `Cc1c(Cn2ccnc2)c2ccccc2n1CCC(=O)O`, for which the outcome was inactive.

In the case of `N[C@H](C(=O)O)c1ccc(O)cc1`, the outcome was inactive.

Regarding `O=[N+]([O-])c1ccc(/C=N\O)o1`, the result was inactive.

Take `C=CCCCCCCCCCCCCCCCC`: the result was inactive.

For the compound `O=P(O)(O)C(O)(Cn1ccnc1)P(=O)(O)O`, the result was inactive.

Consider `CCOc1cc(OCC)c(C(=O)CCC(=O)O)cc1OCC`, for which the result was inactive.

In the case of `CCNc1nc(NC(C)CC)nc(OC)n1` (configuration not stated), the outcome was inactive.

Take `CC1(C)S[C@@H]2[C@H](N=CN3CCCCCC3)C(=O)N2[C@H]1C(=O)O`: the outcome was inactive.

For `CC(O)c1ccccc1` (configuration not stated), the outcome was inactive.

Turning to `NCCC[C@H](N)CC(=O)N[C@H]1CNC(=O)[C@H]([C@H]2C[C@H](O)NC(N)=N2)NC(=O)/C(=C/NC(N)=O)NC(=O)[C@H](CO)NC(=O)[C@H](CO)NC1=O` (β3hOrn-[Dap]SS[ΔAla(Z-3-ureido)][X3]; lactam 1-C), the result was inactive.

As for `NC(=S)NC(N)=S`, the result was inactive.

With `C[C@@H]1CC[C@H]2C(C)(C)[C@H]3C[C@@]12CC[C@@]3(C)O`, the result was inactive.
